Consider 5 sequences from publication PMC8384837, “Expanding the binding specificity for RNA recognition by a PUF domain”.

One test addresses PUM1 PUF domain R2-GWD (Homo sapiens, UniProt Q14671 828-1176, N899G;Y900W;Q903D). Description: yeast three-hybrid, YBZ-1, SC-Leu-His + 0.5 mM 3-AT, 4 days. The note with it: tags: N-Gal4 AD-HA kept; label: inside an RPR1-promoter hybrid RNA with tandem MS2 sites; ssRNA. Put shortly: (§1)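 The interaction score is the logarithmic change in variant frequency from input to selection. It uses log2, with a pseudocount of 1 for absent variants, and frequencies came from PCR-amplified, Illumina-sequenced repeat regions. The libraries were Pumilio-1 PUF domains randomized at the three base-contacting residues per repeat, co-expressed with matching RNA elements in strain YBZ-1 (LexA–MS2 coat fusion, HIS3 reporter). Plating lasted four days on SC-Leu (input) or SC-Leu-His + 0.5 mM 3-AT (selection).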
Take “GGCUAGAACUAGUGGAUCCCCCGGCGCCCGGCGGCUCGAGCCCGGGUAAGUGUAAAAAGUCUGCAUGCCGCCGGGCGCCAUGCCUGCAGGUCGACUCUAGAAAACAUG”: the binding signal was 3.74 log2 enrichment (interaction score). Take “GGCUAGAACUAGUGGAUCCCCCGGCGCCCGGCGGCUCGAGCCCGGGUAAGUGUAAAGAGUCUGCAUGCCGCCGGGCGCCAUGCCUGCAGGUCGACUCUAGAAAACAUG”: the binding signal is 10.1 log2 enrichment (interaction score).

Consider “GGCUAGAACUAGUGGAUCCCCCGGCGCCCGGCGGCUCGAGCCCGGGUAAGUGUAAAUAGUCUGCAUGCCGCCGGGCGCCAUGCCUGCAGGUCGACUCUAGAAAACAUG”, for which the binding signal is 1.77 log2 enrichment (interaction score).

The next test addresses PUM1 PUF domain R3-LYG (Homo sapiens, UniProt Q14671 828-1176, C935L;R936Y;Q939G). The description is as above. The note with it: tags: N-Gal4 AD-HA kept; label: inside an RPR1-promoter hybrid RNA with tandem MS2 sites; ssRNA. Put shortly: as §1
For “GGCUAGAACUAGUGGAUCCCCCGGCGCCCGGCGGCUCGAGCCCGGGUAAGUGUAAGUAGUCUGCAUGCCGCCGGGCGCCAUGCCUGCAGGUCGACUCUAGAAAACAUG”, the binding signal was 6.19 log2 enrichment (interaction score). The same measure, in the same setting: then “GGCUAGAACUAGUGGAUCCCCCGGCGCCCGGCGGCUCGAGCCCGGGUAAGUGUAAAUAGUCUGCAUGCCGCCGGGCGCCAUGCCUGCAGGUCGACUCUAGAAAACAUG”, with 2.65 log2 enrichment (interaction score). Still for that read-out and setting: then “GGCUAGAACUAGUGGAUCCCCCGGCGCCCGGCGGCUCGAGCCCGGGUAAGUGUAAUUAGUCUGCAUGCCGCCGGGCGCCAUGCCUGCAGGUCGACUCUAGAAAACAUG”, with 4.62 log2 enrichment (interaction score).
